Source: PubChem BioAssay (Tox21)
Several values for one entry are separate records, joined by “and”; a condition that tells them apart may be missing. Identical values can stand only once. Records with an inconclusive call do not appear. Entries that show only a call come without a potency. Some structures have more than one record in an assay (separate samples or runs), and their calls can disagree. Activity calls are given as the source filed them. Unless noted, calls come from the whole dose curve.

Columns and labels:
[1] = qHTS assay to identify small molecule agonists of the sonic hedgehog signaling (Shh) pathway (AID 1259368);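 note: NIH/3T3-derived 3T3Gli1-Luc cells carrying a stable Gli1-driven firefly luciferase reporter; series mostly up to about 92 µM; nearly all actives have a fitted effect of over 15% in size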
Method in brief: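 Stable NIH/3T3 Gli1-Luc reporter clone; 24 hr cpd exposure after a 4 hr settling period; luminescence endpoint.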

[2] = qHTS assay to identify small molecule antagonists of the sonic hedgehog signaling (Shh) pathway (AID 1259369); note: nearly all actives have a fitted effect of over 45% in size; note: potency is the fitted concentration of half-maximal effect
Method in brief: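 Gli1 transcriptional reporter (firefly Luc) in NIH/3T3 background, conditioned-medium activated. 24hr exposure, luminescence endpoint.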

[3] = target: Estrogen receptor beta (Homo sapiens) (UniProt Q92731); test: qHTS assay to identify small molecule agonists of the estrogen receptor beta (ER-beta) signaling pathway (AID 1259377; active = well fitted activation curve with a large enough effect in the signal ratio in the repeat runs, not every such curve was filed as active; the % refers to the signal ratio)
Estrogen receptor beta (Homo sapiens), sequence (Q92731 whole entry, looked up): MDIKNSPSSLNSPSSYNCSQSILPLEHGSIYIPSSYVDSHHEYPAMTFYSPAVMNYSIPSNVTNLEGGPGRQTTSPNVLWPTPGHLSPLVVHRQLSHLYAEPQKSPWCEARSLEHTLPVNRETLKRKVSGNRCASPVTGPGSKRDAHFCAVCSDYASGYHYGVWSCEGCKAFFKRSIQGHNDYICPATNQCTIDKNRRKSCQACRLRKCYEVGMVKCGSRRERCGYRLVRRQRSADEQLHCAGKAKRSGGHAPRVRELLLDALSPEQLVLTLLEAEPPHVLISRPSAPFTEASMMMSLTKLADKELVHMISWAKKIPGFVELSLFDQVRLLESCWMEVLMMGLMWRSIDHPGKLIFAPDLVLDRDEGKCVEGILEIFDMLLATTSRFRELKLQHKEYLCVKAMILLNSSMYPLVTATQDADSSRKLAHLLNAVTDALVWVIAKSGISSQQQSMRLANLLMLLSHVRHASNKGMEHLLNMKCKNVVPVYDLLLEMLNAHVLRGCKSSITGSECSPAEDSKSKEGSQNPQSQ
Method in brief: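 ER-beta-UAS-bla HEK293T (GripTite) cells carrying a UAS-driven beta-lactamase reporter, in medium with 2% charcoal-stripped FBS, were exposed to compounds for 16 hr at 37C; LiveBLAzer B/G FRET substrate was then added and fluorescence read after 2 hours at room temperature.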

[4] = target: Estrogen receptor beta (Homo sapiens) (UniProt Q92731); test: qHTS assay to identify small molecule antagonists of the estrogen receptor beta (ER-beta) signaling pathway (AID 1259378; active = well fitted inhibition curve with a large enough effect in the signal ratio in the repeat runs, not every such curve was filed as active; the % refers to the signal ratio)
Method in brief: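 Antagonist mode: compounds added to beta-lactamase reporter HEK293T ER-beta-UAS cells stimulated with E2 (1nM final), 16 hr at 37C. LiveBLAzer B/G FRET substrate, 2 hours room temperature, fluorescence read-out.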

[5] = qHTS assay to identify small molecule agonists of the androgen receptor (AR) signaling pathway in the presence of an antagonist - cell viability counter screen (AID 1259379; active = well fitted curve in the direction sought with a large enough effect in the repeat runs; an effect the other way counts as inactive or inconclusive;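 note: MDA-kb2 human breast cancer cells carrying an MMTV luciferase reporter; series mostly up to about 92 µM; nearly all actives have a fitted effect of over 25% in size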)
Method in brief: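 Counter screen for cell viability run in parallel with the AR agonist-mode luciferase assay. MDA-kb2 cells were co-treated with nilutamide (3.0uM final) and compounds, then incubated 16 hr at 37C, and CellTiter-Fluor fluorescence was measured.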

[6] = qHTS assay to identify small molecule agonists of the estrogen receptor beta (ER-beta) signaling pathway - cell viability counter screen (AID 1259380; active = well fitted curve in the direction sought with a large enough effect in the repeat runs; an effect the other way counts as inactive or inconclusive; note: nearly all actives have a fitted effect of over 30% in size; note: potency is the fitted concentration of half-maximal effect)
Method in brief: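 In this qHTS counter screen, HEK293T cells carrying an ER-beta/UAS beta-lactamase reporter, grown in 2% charcoal-stripped FBS, received compound for 16 hr; ATP-based CellTiter-Glo luminescence was then read after 30 min at room temperature.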

[7] = target: Androgen receptor (Homo sapiens) (UniProt P10275); test: qHTS assay to identify small molecule agonists of the androgen receptor (AR) signaling pathway in the presence of an antagonist (AID 1259381); note: nearly all actives have a fitted effect of over 15% in size
Androgen receptor (Homo sapiens), sequence (P10275 whole entry, looked up): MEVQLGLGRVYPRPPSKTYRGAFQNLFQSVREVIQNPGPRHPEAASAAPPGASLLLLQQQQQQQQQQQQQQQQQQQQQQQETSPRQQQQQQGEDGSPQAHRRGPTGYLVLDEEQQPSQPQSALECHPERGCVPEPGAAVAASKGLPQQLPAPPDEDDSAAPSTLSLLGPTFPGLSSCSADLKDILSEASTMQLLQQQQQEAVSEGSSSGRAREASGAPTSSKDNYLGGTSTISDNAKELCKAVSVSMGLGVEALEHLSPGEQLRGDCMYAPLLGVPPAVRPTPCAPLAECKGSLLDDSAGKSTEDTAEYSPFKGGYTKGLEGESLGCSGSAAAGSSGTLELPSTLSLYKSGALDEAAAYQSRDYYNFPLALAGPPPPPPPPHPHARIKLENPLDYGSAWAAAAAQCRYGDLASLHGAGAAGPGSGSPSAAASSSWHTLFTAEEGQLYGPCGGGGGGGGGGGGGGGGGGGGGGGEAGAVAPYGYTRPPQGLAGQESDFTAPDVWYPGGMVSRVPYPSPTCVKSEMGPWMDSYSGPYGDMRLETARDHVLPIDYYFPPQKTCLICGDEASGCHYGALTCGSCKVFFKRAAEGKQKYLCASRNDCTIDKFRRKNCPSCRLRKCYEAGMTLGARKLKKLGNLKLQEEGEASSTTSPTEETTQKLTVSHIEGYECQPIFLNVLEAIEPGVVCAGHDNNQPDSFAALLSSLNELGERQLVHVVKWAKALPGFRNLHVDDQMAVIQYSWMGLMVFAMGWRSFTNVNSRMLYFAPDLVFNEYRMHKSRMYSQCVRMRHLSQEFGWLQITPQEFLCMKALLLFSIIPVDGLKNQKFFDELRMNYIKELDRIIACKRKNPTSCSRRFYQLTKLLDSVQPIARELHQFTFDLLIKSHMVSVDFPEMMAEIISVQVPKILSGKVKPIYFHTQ
Method in brief: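 AR antagonist background: nilutamide 3.0uM final. Cell line: MDA-kb2, MMTV-driven luciferase, responsive to both AR and GR. Exposure 16hr, 37C, no CO2; ONE-Glo luminescence.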

[8] = qHTS assay to identify small molecule antagonists of the estrogen receptor beta (ER-beta) signaling pathway - cell viability counter screen (AID 1259382; active = well fitted curve in the direction sought with a large enough effect in the repeat runs; an effect the other way counts as inactive or inconclusive; note: series mostly up to about 92 µM; nearly all actives have a fitted effect of over 55% in size)
Method in brief: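 HEK293T ER-beta-UAS-bla, 2% charcoal-stripped FBS; compounds + 1nM E2 16 hr 37C; CellTiter-Glo luminescence, 30 min RT.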

[9] = target: Estrogen receptor (Homo sapiens) (UniProt P03372); test: qHTS assay to identify small molecule agonists of the estrogen receptor alpha (ER-alpha) signaling pathway in the presence of an antagonist (AID 1259383); note: top concentration of the series differs between compounds; nearly all actives have a fitted effect of over 15% in size
Estrogen receptor (Homo sapiens), sequence (P03372 whole entry, looked up): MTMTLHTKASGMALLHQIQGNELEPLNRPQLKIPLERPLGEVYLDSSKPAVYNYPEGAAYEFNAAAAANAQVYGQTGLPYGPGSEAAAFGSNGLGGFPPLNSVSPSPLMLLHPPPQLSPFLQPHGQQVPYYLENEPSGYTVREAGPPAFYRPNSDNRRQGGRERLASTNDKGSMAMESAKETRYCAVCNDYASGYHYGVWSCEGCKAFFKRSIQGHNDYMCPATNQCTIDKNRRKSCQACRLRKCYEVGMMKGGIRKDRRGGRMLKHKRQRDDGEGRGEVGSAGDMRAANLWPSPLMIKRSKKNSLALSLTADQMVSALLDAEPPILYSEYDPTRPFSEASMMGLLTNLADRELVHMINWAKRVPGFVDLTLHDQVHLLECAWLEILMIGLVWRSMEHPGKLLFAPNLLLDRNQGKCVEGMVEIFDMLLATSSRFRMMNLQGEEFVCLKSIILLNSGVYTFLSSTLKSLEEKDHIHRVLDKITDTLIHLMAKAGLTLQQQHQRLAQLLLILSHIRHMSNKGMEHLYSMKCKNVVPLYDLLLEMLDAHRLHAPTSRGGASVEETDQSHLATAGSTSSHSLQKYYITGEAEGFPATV
Method in brief: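 ER-alpha agonism measured under antagonist challenge: 10.0nM ICI-182,780 (final) plus compound, 15 concentrations, 22hr, VM7Luc4E2 ERE-luciferase cells. Read by luminescence.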

[10] = qHTS assay to identify small molecule agonists of the estrogen receptor alpha (ER-alpha) signaling pathway in the presence of an antagonist - cell viability counter screen (AID 1259386; active = well fitted curve in the direction sought with a large enough effect in the repeat runs; an effect the other way counts as inactive or inconclusive;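 note: series mostly up to about 92 µM; cells exposed to compounds for 22 h at 37 °C before the viability read; nearly all actives have a fitted effect of over 30% in size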)
Method in brief: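 Steps: 5-day stripped-FBS culture; seed and incubate 24hr; add ICI-182,780 (10.0nM final); pin 15-point compound titration; incubate 22hr at 37C; add CellTiter-Fluor at 21hr; read fluorescence.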

[11] = target: Progesterone receptor (Homo sapiens) (UniProt P06401); test: qHTS assay to identify small molecule agonists of the progesterone receptor (PR) signaling pathway (AID 1346784); note: nearly all actives have a fitted effect of over 30% in size
Progesterone receptor (Homo sapiens), sequence (P06401 whole entry, looked up): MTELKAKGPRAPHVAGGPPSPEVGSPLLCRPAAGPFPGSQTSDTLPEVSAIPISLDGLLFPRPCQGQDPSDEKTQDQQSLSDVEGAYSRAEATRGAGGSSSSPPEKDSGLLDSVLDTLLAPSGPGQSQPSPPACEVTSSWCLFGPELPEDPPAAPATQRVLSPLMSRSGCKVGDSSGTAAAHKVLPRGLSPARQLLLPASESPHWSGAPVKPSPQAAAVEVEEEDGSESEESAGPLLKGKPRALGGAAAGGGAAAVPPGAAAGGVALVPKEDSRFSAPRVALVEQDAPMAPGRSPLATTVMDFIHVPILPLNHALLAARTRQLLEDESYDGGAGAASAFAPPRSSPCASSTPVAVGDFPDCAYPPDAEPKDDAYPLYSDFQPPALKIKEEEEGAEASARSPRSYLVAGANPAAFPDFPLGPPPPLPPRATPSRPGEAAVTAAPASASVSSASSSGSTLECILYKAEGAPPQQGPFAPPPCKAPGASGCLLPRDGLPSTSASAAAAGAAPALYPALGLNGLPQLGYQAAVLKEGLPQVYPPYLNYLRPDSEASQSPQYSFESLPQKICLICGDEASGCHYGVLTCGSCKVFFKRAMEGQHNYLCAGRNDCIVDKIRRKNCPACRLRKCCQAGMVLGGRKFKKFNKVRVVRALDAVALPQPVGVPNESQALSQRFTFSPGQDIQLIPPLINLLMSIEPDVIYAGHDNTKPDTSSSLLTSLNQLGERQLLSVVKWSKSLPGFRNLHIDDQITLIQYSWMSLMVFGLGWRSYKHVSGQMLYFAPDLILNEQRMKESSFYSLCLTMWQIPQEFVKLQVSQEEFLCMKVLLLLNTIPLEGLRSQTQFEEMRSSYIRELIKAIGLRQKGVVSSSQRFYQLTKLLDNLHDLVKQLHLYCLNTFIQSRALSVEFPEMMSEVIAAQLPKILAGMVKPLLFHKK
Method in brief: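 PR-UAS-bla HEK 293T cells carrying a UAS-driven beta-lactamase reporter were seeded in medium with 2% charcoal-stripped FBS, preincubated 6 hr at 37C, then exposed to compounds in DMSO for 16 hr; agonism was read by LiveBLAzer B/G FRET fluorescence.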

[12] = target: Progesterone receptor (Homo sapiens) (UniProt P06401); test: qHTS assay to identify small molecule antagonists of the progesterone receptor (PR) signaling pathway (AID 1346795; active = well fitted inhibition curve with a large enough effect in the signal ratio in the repeat runs, not every such curve was filed as active; the % refers to the signal ratio)
Method in brief: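 PR-UAS-bla HEK293T cells carrying a UAS-driven beta-lactamase reporter were plated in medium with 2% charcoal-stripped FBS and rested 6 hr at 37C. Compounds were added with 1 nM R5020 (final) for 16 hr, then FRET substrate loaded 2 hr at room temperature.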

[13] = qHTS assay to identify small molecule agonists of the progesterone receptor (PR) signaling pathway - cell viability counter screen (AID 1346799); note: nearly all actives have a fitted effect of over 45% in size
Method in brief: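 PR-UAS-bla HEK293T cells, 3,000 per well in medium with 2% charcoal-stripped FBS, were preincubated 6 hr at 37C, then exposed to compounds for 16 hr; viability was read as CellTiter-Glo luminescence after 30 min at room temperature.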

[14] = qHTS assay to identify small molecule antagonists of the TGF-beta/Smad signaling pathway - cell viability counter screen (AID 1346824; active = well fitted curve in the direction sought with a large enough effect in the repeat runs; an effect the other way counts as inactive or inconclusive; note: nearly all actives have a fitted effect of over 50% in size)
Method in brief: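 Cytotoxicity counter-screen run in the same wells as the beta-lactamase Smad reporter read: CellTiter-Glo luminescence after 30 min at room temperature. HEK 293T SBE-bla cells had 5 hr compound exposure at 37 C with TGF-beta1 (0.25 ng/mL stock).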

[15] = qHTS assay to identify small molecule agonists of the TGF-beta/Smad signaling pathway - cell viability counter screen (AID 1346829; active = well fitted curve in the direction sought with a large enough effect in the repeat runs; an effect the other way counts as inactive or inconclusive; note: top concentration of the series differs between compounds; nearly all actives have a fitted effect of over 45% in size)
Method in brief: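 Here the cytotoxicity of library compounds is measured in SBE-bla HEK 293T cells treated for 5 hr, using CellTiter-Glo added to wells already read for the beta-lactamase reporter.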

[16] = qHTS assay to identify small molecule agonists of the TGF-beta/Smad signaling pathway (AID 1346859; active = well fitted activation curve with a large enough effect in the signal ratio in the repeat runs, not every such curve was filed as active; the % refers to the signal ratio; note: series mostly up to about 77 µM)
Method in brief: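 HEK 293T cells stably carrying a beta-lactamase reporter driven by the Smad binding element were seeded overnight, exposed to DMSO-dissolved compounds for 5 hr at 37 C, 5% CO2, then loaded with FRET substrate for 2 hr at room temperature.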

[17] = target: Thyrotropin-releasing hormone receptor (Homo sapiens) (UniProt P34981); test: qHTS assay to identify small molecule antagonists of the thyrotropin-releasing hormone receptor (TRHR) signaling pathway (AID 1346877; active = well fitted inhibition curve with a large enough effect in the repeat runs, not every such curve was filed as active; note: series mostly up to about 51 µM)
Thyrotropin-releasing hormone receptor (Homo sapiens), sequence (P34981 whole entry, looked up): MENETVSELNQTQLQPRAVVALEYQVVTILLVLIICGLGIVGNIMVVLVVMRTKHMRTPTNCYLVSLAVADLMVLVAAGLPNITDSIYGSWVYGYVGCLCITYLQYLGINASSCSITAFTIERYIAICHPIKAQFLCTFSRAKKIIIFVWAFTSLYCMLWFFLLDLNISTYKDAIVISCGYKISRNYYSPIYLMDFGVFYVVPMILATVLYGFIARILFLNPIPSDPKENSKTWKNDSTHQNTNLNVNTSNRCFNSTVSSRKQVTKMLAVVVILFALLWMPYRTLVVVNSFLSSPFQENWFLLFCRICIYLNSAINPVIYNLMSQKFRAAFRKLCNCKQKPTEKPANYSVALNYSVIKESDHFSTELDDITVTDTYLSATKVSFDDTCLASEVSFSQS
Method in brief: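 Human TRHR in HEK293 cells; inhibition of the intracellular calcium rise triggered by 1 nM TRH was followed by fluorescence over 3 min. Compounds were run at 15 concentrations, three replicates each.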

[18] = qHTS assay to identify small molecule agonists or antagonists of the thyroid stimulating hormone receptor (TSHR) signaling pathway - wild type cell line counter screen (AID 1259384)
Method in brief: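 Counter screen in untransfected Hek293: compounds (15-point titration, triplicate) plus phosphodiesterase inhibitor Ro20-1724 added after 18 h plating; 30 min RT. Intracellular cAMP via competitive d2/cryptate immunoassay, 1 h incubation.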

[19] = target: Thyrotropin receptor (Homo sapiens) (UniProt P16473); test: qHTS assay to identify small molecule antagonists of the thyroid stimulating hormone receptor (TSHR) signaling pathway (AID 1259385); note: nearly all actives have a fitted effect of over 20% in size
Thyrotropin receptor (Homo sapiens), sequence (P16473 whole entry, looked up): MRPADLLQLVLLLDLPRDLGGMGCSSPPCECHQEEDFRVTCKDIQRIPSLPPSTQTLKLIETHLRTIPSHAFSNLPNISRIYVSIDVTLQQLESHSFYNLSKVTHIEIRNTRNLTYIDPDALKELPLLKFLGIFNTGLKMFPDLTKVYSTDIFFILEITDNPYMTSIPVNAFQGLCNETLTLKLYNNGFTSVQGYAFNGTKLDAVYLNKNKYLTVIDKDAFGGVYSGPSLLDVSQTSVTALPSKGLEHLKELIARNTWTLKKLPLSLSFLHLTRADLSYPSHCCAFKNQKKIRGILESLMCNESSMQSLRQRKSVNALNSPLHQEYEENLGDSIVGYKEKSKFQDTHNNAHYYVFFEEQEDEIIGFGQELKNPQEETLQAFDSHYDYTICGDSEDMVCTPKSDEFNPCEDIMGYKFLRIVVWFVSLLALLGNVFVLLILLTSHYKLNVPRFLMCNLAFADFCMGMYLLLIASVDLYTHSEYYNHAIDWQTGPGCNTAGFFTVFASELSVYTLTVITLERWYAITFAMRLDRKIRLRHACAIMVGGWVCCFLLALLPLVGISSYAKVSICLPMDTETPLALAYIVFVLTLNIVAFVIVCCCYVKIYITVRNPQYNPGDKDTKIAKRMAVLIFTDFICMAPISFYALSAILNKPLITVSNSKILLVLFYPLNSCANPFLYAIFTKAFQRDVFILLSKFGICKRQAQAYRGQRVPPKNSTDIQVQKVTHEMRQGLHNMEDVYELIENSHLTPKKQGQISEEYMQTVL
Method in brief: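 Antagonist mode: compound-treated TSHR-expressing HEK293 cells were stimulated with 1.5 ng/mL TSH (final) in presence of Ro20-1724 for 30 min at RT. HTRF cAMP detection after 1 h; each compound tested at 15 concentrations, triplicate.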

[20] = qHTS assay to identify small molecule antagonists of the progesterone receptor (PR) signaling pathway - cell viability counter screen (AID 1346798; active = well fitted curve in the direction sought with a large enough effect in the repeat runs; an effect the other way counts as inactive or inconclusive; note: series mostly up to about 92 µM; nearly all actives have a fitted effect of over 50% in size)
Method in brief: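 PR-UAS-bla HEK293T cells in medium with 2% charcoal-stripped FBS were treated with compounds plus R5020 for 16 hr at 37C. Cell viability was then read by CellTiter-Glo luminescence after 30 min at room temperature in the same wells.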

SMILES	outcome [1]	Potency [2]	outcome [3]	Potency [4]	Potency [5]	Potency [6]	Potency [7]	Potency [8]	Potency [9]	Potency [10]	Potency [11]	outcome [12]	Potency [13]	outcome [14]	Potency [15]	outcome [16]	outcome [17]	outcome [18]	outcome [19]	Potency [20]
Cc1cc(=O)n(-c2ccccc2)n1C	inactive	inactive	inactive	inactive	inactive	inactive	inactive	inactive	inactive	inactive	inactive	inactive	inactive	inactive	inactive	inactive	inactive			
NC(N)=NC(=O)c1nc(Cl)c(N)nc1N	inactive	inactive	inactive	inactive	inactive	inactive		inactive	inactive	inactive	inactive	inactive	inactive	inactive		inactive	inactive	inactive	inactive	inactive
O=c1cc[nH]c(=S)[nH]1	inactive	inactive	inactive	inactive	inactive	inactive		inactive	inactive	inactive	inactive	inactive	inactive	inactive			inactive	inactive	inactive	inactive
Cc1ccc(S(=O)(=O)NC(=O)NN2CCCCCC2)cc1	inactive	inactive	inactive	inactive	inactive	inactive		inactive	inactive	inactive	inactive		inactive	inactive			inactive	inactive	inactive	
NC(N)=O	inactive	7.28 µM (active) and inactive and 68.6 µM (active)	inactive	inactive	inactive	inactive		inactive	inactive	inactive	inactive		inactive	inactive	inactive			inactive	inactive	
O=c1ccc2ccccc2o1	inactive	inactive	inactive	inactive	inactive	inactive		inactive	inactive	inactive	inactive	inactive	inactive	inactive		inactive		inactive	inactive	
Nc1ccn([C@H]2CC[C@@H](CO)O2)c(=O)n1	inactive	inactive	inactive	inactive	inactive	inactive		inactive	inactive	inactive			inactive	inactive			inactive	inactive	inactive	inactive
NC(=O)c1cnccn1	inactive	inactive	inactive	inactive	inactive	inactive and 33.5 µM (active)		inactive	inactive	inactive	inactive		inactive	inactive		inactive	inactive			
OC(Cn1cncn1)(Cn1cncn1)c1ccc(F)cc1F	inactive	inactive	inactive	inactive	inactive	inactive		inactive	inactive	inactive	inactive	inactive	inactive	inactive				inactive	inactive	
COc1c2occc2cc2ccc(=O)oc12	inactive	24.3 µM (active) and inactive	inactive	inactive	inactive	inactive		inactive		inactive	inactive		inactive	inactive		inactive		inactive	inactive	inactive
O=C(O)c1cccnc1	inactive	inactive	inactive	inactive	inactive	inactive		inactive		inactive	inactive	inactive	inactive	inactive	inactive	inactive	inactive	inactive	inactive	inactive
C1N2CN3CN1CN(C2)C3	inactive	inactive	inactive	inactive	inactive	inactive	inactive	inactive		inactive	inactive	inactive	inactive	inactive	inactive		inactive	inactive	inactive	inactive
NC(=O)c1ccccc1O	inactive	inactive	inactive	inactive	inactive	inactive		inactive	inactive	inactive	inactive	inactive	inactive	inactive	inactive		inactive	inactive	inactive	
CCCC(O)C(CC)CO (configuration not stated)	inactive	inactive	inactive	inactive	inactive	inactive		inactive	inactive	inactive	inactive	inactive	inactive	inactive		inactive				inactive
CC(=O)Nc1nnc(S(N)(=O)=O)s1	inactive	inactive	inactive	inactive	inactive	inactive		inactive	inactive	inactive	inactive	inactive	inactive	inactive	inactive		inactive	inactive	inactive	
CCCNC(=O)NS(=O)(=O)c1ccc(Cl)cc1	inactive	inactive	inactive	inactive	inactive	inactive		inactive	inactive	inactive	inactive		inactive	inactive				inactive	inactive	inactive
